SRC1 inh – SRC1 coactivator transcriptional activity inhibitors, primary screen, cell-based, luminescence. AID 588354, 2011. 0.12% of 360,000 active. HEK293 GAL4-SRC1 luciferase reporter. inhibition, % at 3.6 µM;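 active means inhibition above the campaign mean plus 3 SD, with each screening campaign given its own cutoff, cut at about 60% in these data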
COUP-TFII inh – NR2F2 transcriptional activity inhibitors, primary screen, cell-based, luciferase reporter, HEK293T, luminescence; 0.7% of 370,000 active; inhibition, % at 8.6 µM; COUP transcription factor 2 (Homo sapiens), P24468; AID 686940, 2013; HEK293T NGFI-A luciferase reporter;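 active means inhibition above a per-plate cutoff, mean inhibition of test wells between control levels plus 3 SD, cut at about 38% in these data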;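 further: cells cotransfected with COUP-TFII expression vector driving the NGFI-A reporter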
LRH-1 inv ag – LRH-1 (NR5A2) inverse agonists, primary screen, cell-based, luminescence, HEK293T, StAR-luciferase reporter; Nuclear receptor subfamily 5 group A member 2 (Homo sapiens), O00482; AID 602396, 2012; LRH-1 transfected, 24 h; inhibition, % at 3.6 µM; 0.13% of 360,000 active;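 active means inhibition above the mean inhibition of all tested compounds plus 3 SD, cut at about 73% in these data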
Target sequence (O00482 whole entry, looked up): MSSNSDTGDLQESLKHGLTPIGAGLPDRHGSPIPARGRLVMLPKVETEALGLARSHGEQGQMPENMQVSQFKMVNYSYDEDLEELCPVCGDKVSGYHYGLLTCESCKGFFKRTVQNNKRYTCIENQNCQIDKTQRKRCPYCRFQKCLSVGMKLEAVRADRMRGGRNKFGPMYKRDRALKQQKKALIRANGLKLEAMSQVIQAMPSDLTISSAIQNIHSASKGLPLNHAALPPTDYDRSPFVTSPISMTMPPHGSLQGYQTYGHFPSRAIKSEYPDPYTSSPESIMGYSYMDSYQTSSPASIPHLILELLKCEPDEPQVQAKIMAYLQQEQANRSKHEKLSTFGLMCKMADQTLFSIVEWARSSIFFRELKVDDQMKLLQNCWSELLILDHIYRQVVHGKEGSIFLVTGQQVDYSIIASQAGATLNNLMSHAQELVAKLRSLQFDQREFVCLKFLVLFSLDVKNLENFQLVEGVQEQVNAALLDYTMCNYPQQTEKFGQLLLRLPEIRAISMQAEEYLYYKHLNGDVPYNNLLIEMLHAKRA
Gli-Sufu block – Gli-Sufu pathway antagonists, primary screen, luciferase luminescence, Sufu-KO-LIGHT cells, uHTS. Sufu-KO-LIGHT fibroblasts, Gli luciferase reporter luminescence. inhibition, % at 5 µM. 0.74% of 340,000 active;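 active means inhibition above about 55%, limit read from the data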
SRC3 inh – SRC3 coactivator transcriptional activity inhibitors, primary screen, cell-based, luminescence | Nuclear receptor coactivator 3 (Homo sapiens), Q9Y6Q9 | HEK293 GAL4-SRC3 luciferase reporter | inhibition, % at 3.6 µM | 0.17% of 360,000 active | AID 588352, 2011;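 active means inhibition above a per-campaign cutoff, the mean of all compounds plus 3 SD, cut at about 60% in these data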;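 further: higher means less SRC3-driven luciferase light from the GAL4 reporter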
SRC2 inh – inhibition of GAL4-SRC2 driven luciferase reporter, primary screen, SRC2 inhibitor project, cell-based, luminescence; Nuclear receptor coactivator 2 (Homo sapiens), Q15596; HEK293 GAL4-SRC2 luciferase reporter; inhibition, % at 9 µM; 0.17% of 370,000 active; AID 651957, 2012;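 active means inhibition above the mean inhibition of all tested compounds plus 3 SD, set per campaign, cut at about 52% in these data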
VP16 Luc counter – Gal4-VP16 luciferase reporter inhibitors, counter-screen for COUP-TFII antagonist project, cell-based, luminescence, HEK293. inhibition, % at 8.5 µM. 25% of 2,500 active. AID 687007, 2013. shares compounds with COUP-TFII inh; in the data active means inhibition above about 13%
NR2F2 inh conf – NR2F2 transcriptional activity inhibitors, confirmation, cell-based, luciferase reporter, HEK293, triplicate; inhibition, % at 8.5 µM; HEK293 NGFI-A luciferase reporter, luminescence; shares compounds with COUP-TFII inh; 45% of 2,500 active;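 active means mean inhibition over three repeats above a set limit taken from the earlier primary screen, cut at about 38% in these data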
Large screens that a line does not name were inactive (follow-up assays come after a bar, where shown). Hits are enriched below; roughly 1.3% of the tested compounds scored in any of these assays.

CC[n+]1ccccc1/C=C1\Sc2ccc(C)cc2N1C	COUP-TFII inh 60.6 (no result: Gli-Sufu block) | VP16 Luc counter inactive | NR2F2 inh conf 58.8
COc1ccc(Cn2cc(CN3[C@@H](C)COc4cc(Br)ccc4S3(=O)=O)nn2)cc1	none (no result: SRC1 inh, LRH-1 inv ag, Gli-Sufu block, SRC3 inh)
FC(F)(F)c1cnc(N2CCCN(C(=S)Nc3ccccc3)CC2)c(Cl)c1	COUP-TFII inh 39 | VP16 Luc counter inactive | NR2F2 inh conf inactive
CCCn1nc(C(=O)Nc2ccc3nc(N4CCOCC4)sc3c2)ccc1=O	COUP-TFII inh 43 | VP16 Luc counter inactive | NR2F2 inh conf inactive
CC(=O)c1ccc(N2CCN(S(=O)(=O)c3ccc4c(c3)CC(C)N4C(C)=O)CC2)cc1 (centres undefined)	COUP-TFII inh 59, Gli-Sufu block 57 | VP16 Luc counter inactive | NR2F2 inh conf 44
Cc1ccc(-c2nc3ccccc3o2)cc1NC(=O)Cc1cccs1	none
O=C(CSCc1ccc(Cl)cc1Cl)Nc1ccc(O)cc1C(=O)O	none
O=C(Nc1ccn(Cc2ccccc2F)n1)c1ccc(COc2ccccc2Cl)cc1	COUP-TFII inh 61 | VP16 Luc counter inactive | NR2F2 inh conf inactive
Cn1nc(C(F)(F)F)c(C#N)c1N1CCN(c2ccc(F)cc2)CC1	COUP-TFII inh 45 | VP16 Luc counter inactive | NR2F2 inh conf inactive
COc1ccc(C(=O)C2CCN(C(=S)NCCc3ccccc3)CC2)cc1	none
CCCCOC(=O)c1ccc(NC(=O)Nc2ccc(OC)c(OC)c2)cc1	none
Cc1n[nH]c(C)c1S(=O)(=O)NCCc1c[nH]c2ccccc12	none (no result: SRC1 inh, LRH-1 inv ag, Gli-Sufu block, SRC3 inh)
Cc1ccc(NC(=S)NNC(=O)CSc2nc3sc4c(c3c(=O)n2-c2ccccc2)CCCC4)cc1	none (no result: SRC1 inh, LRH-1 inv ag, Gli-Sufu block, SRC3 inh)
Cc1sc2nc(COC(=O)CNC(=O)c3ccccc3Cl)[nH]c(=O)c2c1C	none (no result: SRC1 inh, LRH-1 inv ag, Gli-Sufu block, SRC3 inh)
c1ccc(-c2nc(N3CCCCCC3)c3ccccc3n2)nc1	COUP-TFII inh 38, LRH-1 inv ag 94 | VP16 Luc counter inactive | NR2F2 inh conf inactive
O=C(NNC1=Nc2ccccc2SC1)c1ccccc1F	COUP-TFII inh 38 | VP16 Luc counter inactive | NR2F2 inh conf inactive
Oc1ccc(Oc2ccc3c(C(F)(F)F)cc(C(F)(F)F)nc3n2)cc1	COUP-TFII inh 49 | VP16 Luc counter inactive | NR2F2 inh conf 37
COc1ccccc1C(=O)N/C(=C\c1ccc(Br)cc1)C(=O)NCCC(=O)O	none
COc1ccc(OC)c(CCNC(=O)Cn2nc(C)c3c(C)n(-c4ccc(C)cc4)nc3c2=O)c1	COUP-TFII inh 67 | VP16 Luc counter inactive | NR2F2 inh conf 73
CN(C)c1ccc(/C=N/N=C2/NC(=O)/C(=C/c3ccc([N+](=O)[O-])cc3)S2)cc1	COUP-TFII inh 41 | VP16 Luc counter inactive | NR2F2 inh conf inactive
Cc1ccccc1C(=O)N1CCN(c2ccc(NC(=S)NC(=O)c3ccco3)cc2)CC1	COUP-TFII inh 46 | VP16 Luc counter inactive | NR2F2 inh conf inactive
CN1CC(O)([C@H](Cc2ccccc2)NC(=O)OC(C)(C)C)OCC1C(=O)NCc1cccc2ccccc12 (some centres undefined)	none (no result: SRC1 inh, LRH-1 inv ag, Gli-Sufu block, SRC3 inh, SRC2 inh)
CC(C)c1ccc(NC(=O)c2ccc(-c3ccnn3C)c3ccoc23)cc1	none (no result: COUP-TFII inh, Gli-Sufu block, SRC2 inh)
CN(c1ccc(C(=O)N2CCN(Cc3ccc4c(c3)OCO4)CC2)cc1)S(=O)(=O)c1ccccc1	COUP-TFII inh 48 | VP16 Luc counter inactive | NR2F2 inh conf inactive
CN(Cc1cccc2cnccc12)C(=O)c1cc(COc2ccc(F)cc2F)on1	COUP-TFII inh 45.0 | VP16 Luc counter inactive | NR2F2 inh conf inactive
CCc1nc2ccc(C(=O)Nc3ccc(NC(C)=O)cc3)cn2c1N(C)C(=O)Cc1ccccc1	COUP-TFII inh 53 (no result: Gli-Sufu block) | VP16 Luc counter inactive | NR2F2 inh conf inactive
CC1(C)CC(=O)c2c(Cc3ccccc3)noc2C1	none
CCOc1ccc(/C=C2\SC(=S)N(CCCC(=O)NCCCN3CCOCC3)C2=O)cc1	COUP-TFII inh 69, SRC2 inh 84 | VP16 Luc counter 27 | NR2F2 inh conf inactive
COC(CNC(=O)[C@H](Cc1c[nH]c2ccccc12)NC1(C(=O)NC2CCCCC2)CCCCC1)OC	none (no result: SRC1 inh, LRH-1 inv ag, Gli-Sufu block, SRC3 inh, SRC2 inh)
CCCCCCCCCCn1ccc(=N)cc1	COUP-TFII inh 82, LRH-1 inv ag 86, Gli-Sufu block 88, SRC3 inh 71 | VP16 Luc counter 13 | NR2F2 inh conf 79
COC(=O)C1CN(Cc2cn(Cc3ccc(Cl)cc3)nn2)CCS(=O)(=O)N1Cc1ccc(Cl)cc1 (centres undefined)	COUP-TFII inh 38 (no result: SRC1 inh, LRH-1 inv ag, Gli-Sufu block, SRC3 inh) | VP16 Luc counter inactive | NR2F2 inh conf inactive
CCOC(=O)N1CCN(C(=O)CSCC(=O)Nc2nc(-c3ccc(-c4ccccc4)cc3)cs2)CC1	COUP-TFII inh 68 | VP16 Luc counter inactive | NR2F2 inh conf 71
Cc1sc(NC(=O)CN2CCOCC2)nc1-c1ccc2c(c1)CCN2S(=O)(=O)c1ccccc1	COUP-TFII inh 65 | VP16 Luc counter inactive | NR2F2 inh conf 56
CCOc1ccc(-n2c(SCC(=O)Nc3ccc(S(=O)(=O)Nc4nccs4)cc3)nnc2-c2ccncc2)cc1	none (no result: SRC1 inh, LRH-1 inv ag, Gli-Sufu block, SRC3 inh)
NC(=O)[C@H]1CC2(CC(c3cccc(NC(=O)COc4ccc(Cl)cc4)c3)=NO2)CN1C(=O)Cc1ccc([N+](=O)[O-])cc1 (some centres undefined)	COUP-TFII inh 74 | VP16 Luc counter inactive | NR2F2 inh conf 66
COc1ccc(NC(=O)/C(Cl)=C(/Cl)S(=O)Cc2ccccc2)cn1 (centres undefined)	COUP-TFII inh 61, Gli-Sufu block 66, SRC2 inh 84 | VP16 Luc counter 88 | NR2F2 inh conf 100
O=C(Nc1c(F)cccc1F)c1cnc(N2CCN(c3ccccn3)CC2)c2ccccc12	none
CCOC(=O)C1CCN(C(=O)c2ccc(OCC(=O)Nc3cccc(C(F)(F)F)c3)c(OC)c2)CC1	COUP-TFII inh 66 | VP16 Luc counter inactive | NR2F2 inh conf 59
Cc1ccccc1NC(=O)C[C@H]1CC[C@H]2[C@@H](COc3ccc(NC(=O)Nc4ccccc4)cc3C(=O)N2C)O1	none (no result: SRC1 inh, LRH-1 inv ag, Gli-Sufu block, SRC3 inh)
O=C(CCCN1C(=O)/C(=C/c2ccccc2Cl)SC1=S)NNC(=O)c1ccccc1Cl	COUP-TFII inh 69, SRC2 inh 83 | VP16 Luc counter 69 | NR2F2 inh conf 71
Cc1ccc2[nH]c(C)c(/C=C/c3cc[n+](C)cc3)c2c1	COUP-TFII inh 41 | VP16 Luc counter inactive | NR2F2 inh conf inactive
O=C1/C(=C\c2ccc(Cl)c(Cl)c2)CN(C(=O)CCN2CCOCC2)C/C1=C/c1ccc(Cl)c(Cl)c1	COUP-TFII inh 85 | VP16 Luc counter 92 | NR2F2 inh conf 106
Cc1ccc(-n2c(SCC(=O)Nc3ccc(S(=O)(=O)Nc4nccs4)cc3)nnc2-c2cccs2)cc1	none (no result: SRC1 inh, LRH-1 inv ag, Gli-Sufu block, SRC3 inh)
O=S(=O)(C/C(=C/CO)S(=O)(=O)c1ccccc1)c1ccccc1	COUP-TFII inh 76, SRC2 inh 72 | VP16 Luc counter 38 | NR2F2 inh conf 58
CCN1/C(=C/c2sc(-c3ccccc3C)c[n+]2C)Sc2ccccc21	COUP-TFII inh 90, LRH-1 inv ag 90, Gli-Sufu block 90, SRC3 inh 80 | VP16 Luc counter 16 | NR2F2 inh conf 86
